Results published in the supplement of paper PMC12340641.
± gives the standard deviation of the averaged measurements.

Biological target: IKZF1 (dCK*-IKZF1 fusion in HEK293FT) (UniProt Q13422)
Test: inhibition of IKZF1 HTRF signal (DMSO = 0%, pomalidomide 10 uM = 100%); higher = lower IKZF1 protein level
Settings: compound concentration: 5 uM, overnight (~20 h)
Summary of the method: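 Percent inhibition of IKZF1 signal was calculated per plate with vehicle and a reference degrader as anchors. The anchors were 0% for vehicle and 100% for the degrader, applied to background-subtracted 665/620 nm time-resolved FRET ratios from a commercial HTRF total-IKZF1 kit. Signal came from HEK293FT cells stably expressing an IKZF1 fusion, treated overnight at 37 °C with 5 μM compound in single wells of 384-well plates.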

Sequence of IKZF1 (dCK*-IKZF1 fusion in HEK293FT) (Q13422 whole entry, looked up, the tested form may be a part): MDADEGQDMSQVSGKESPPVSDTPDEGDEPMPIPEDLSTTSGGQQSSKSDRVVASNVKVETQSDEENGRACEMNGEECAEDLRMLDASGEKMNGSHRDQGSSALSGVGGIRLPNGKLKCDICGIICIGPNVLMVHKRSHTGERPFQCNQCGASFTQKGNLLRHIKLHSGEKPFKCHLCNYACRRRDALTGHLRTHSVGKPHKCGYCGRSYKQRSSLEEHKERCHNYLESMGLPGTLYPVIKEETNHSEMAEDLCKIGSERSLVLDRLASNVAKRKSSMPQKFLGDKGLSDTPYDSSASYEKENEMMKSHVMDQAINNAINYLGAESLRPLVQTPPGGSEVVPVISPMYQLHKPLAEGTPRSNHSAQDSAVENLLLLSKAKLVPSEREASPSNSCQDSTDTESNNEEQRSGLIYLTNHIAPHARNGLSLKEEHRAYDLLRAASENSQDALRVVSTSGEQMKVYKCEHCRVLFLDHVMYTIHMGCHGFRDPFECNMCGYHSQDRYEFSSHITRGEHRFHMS

SMILES	inhibition of IKZF1 HTRF signal [%]
ClC(C=C3)=C(Cl)C=[C@@]3[C@H]2C1=CC=CC=C1[C@H](NC)C2 [indatraline]	28.4
Oc1cc(Cl)ccc1Oc1ccc(Cl)cc1Cl	-23.1
C[C@@]12C(=O)OC(=O)[C@]1(C)[C@H]1CC[C@@H]2O1 [cantharidin]	15.8
c1ccc(CCCN2CCN(CCOC(c3ccccc3)c3ccccc3)CC2)cc1	-28.8
Fc1ccc(C(OCCN2CCN(C/C=C/c3ccccc3)CC2)c2ccc(F)cc2)cc1	-25.2
CN(C)C(=S)SSC(=S)N(C)C	-13.8
COc1cc([C@@H]2c3cc4c(cc3[C@H](O)[C@H]3COC(=O)C23)OCO4)cc(OC)c1OC (stereo partly drawn) [Podofilox]	49.2
CO[C@H]1C[C@H](O[C@H]2CC[C@@]3(C)[C@H](CC[C@@H]4[C@@H]3CC[C@]3(C)[C@@H](C5=CC(=O)OC5)[C@@H](OC(C)=O)C[C@]43O)C2)O[C@@H](C)[C@@H]1O [Oleandrin]	45.9
COc1cc2c(c(OC)c1OC)-c1ccc(OC)c(=O)cc1[C@@H](NC(C)=O)CC2	-16.1
COc1cc([C@@H]2c3cc4c(cc3[C@H](O)[C@H]3COC(=O)[C@H]23)OCO4)cc(OC)c1OC	50
C=C(C)CN1CC[C@]23c4c5ccc(O)c4O[C@H]2c2[nH]c4ccccc4c2C[C@@]3(O)C1C5	-30.3
C[C@]12CCC3C(CC[C@]4(O)C[C@@H](O)CC[C@]34C=O)[C@@]1(O)CCC2C1=CC(=O)OC1 (stereo partly drawn) [Strophantidin]	74.7
COc1cc2c(c(OC)c1OC)-c1ccc(OC)c(=O)cc1[C@@H](NC(C)=O)CC2 [Colchicine]	17.9 ± 34
